Bioassay records: PubChem, Broad Institute
The sample as a whole holds a higher share of hits than the screen did.
IDE exosite FP = displaces the probe from the exo-site of human IDE. P14735. purified IDE, FL-6b probe fluorescence polarization; hits give low values. z-score at 20 µM. hit rate 6.3% among 17,000;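 active = z-score of -3 or lower, meaning strong loss of probe binding signal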;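 also: His-tagged human IDE residues 42-1019 made in E. coli with 30 nM FL-6b probe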
* = called active by the depositor.

SMILES	IDE exosite FP
O=C(CN1CCOCC1)N1CCCCN2[C@H](CO)[C@@H](c3ccc(C#Cc4ccccc4F)cc3)[C@H]2C1	-3.9*
C/C=C/c1ccccc1[C@@H]1[C@@H](C#N)N(C(=O)CN2CCOCC2)[C@H]1CO	-1.56
O=C1CN(Cc2ccccc2)C[C@@H]2[C@H](c3ccc(-c4ccccc4F)cc3)[C@H](CO)N12	0.254
O=C(CN1CCOCC1)N1CCCCN2[C@H](CO)[C@@H](c3ccc(-c4ccccc4)cc3)[C@@H]2C1	2.48
O=C(Nc1ccccc1F)N1CC(=O)N2[C@H](CO)[C@H](c3ccc(C#Cc4ccc(F)cc4)cc3)[C@@H]2C1	0.189
COc1cccc(NC(=O)N2C[C@H](O)COC[C@H]3O[C@H](CC(=O)N(C)C)CC[C@@H]32)c1	-0.754
O=C(CN1CCOCC1)N1CCCCN2[C@H](C1)[C@@H](c1ccc(Br)cc1)[C@@H]2CO	1.09
COCC(=O)N1CC(=O)N2[C@H](C1)[C@@H](c1ccc(C#CC3CCCCC3)cc1)[C@@H]2CO	-10.6*
CC(=O)N1[C@H](CNC(=O)CN(C)C)[C@H](c2ccc(C3=CCCCC3)cc2)[C@@H]1CO	-1.31
COCC(=O)N1CC2(CCN(C(=O)c3cccnc3)CC2)c2c([nH]c3cc(OC)ccc23)[C@@H]1CO	-0.117
O=C(NCC[C@@H]1CC[C@@H](NS(=O)(=O)Cc2ccccc2)[C@@H](CO)O1)C1CCCCC1	1.39
COCC(=O)N1CCCCN2[C@@H](CO)[C@@H](c3ccc(-c4ccc(C)cc4)cc3)[C@@H]2C1	0.0387
CC(C)NC(=O)NCC[C@H]1CC[C@H](NS(=O)(=O)c2ccc(Oc3ccccc3)cc2)[C@@H](CO)O1	1.86
COCC#Cc1ccc([C@@H]2[C@H](CO)N3CCCCN(S(=O)(=O)c4ccccc4F)C[C@@H]23)cc1	-4.52*
CCCC(=O)Nc1ccc2c(c1)OC[C@@H](C)N(C(=O)c1cccnc1)C[C@@H](C)[C@H](OC)CN(C)C2=O	0.24
O=C(Cc1ccccn1)N1CC2(C1)[C@H](c1ccccc1)[C@H](CO)N2C(=O)c1ccncc1	-4.47*
CCC(=O)N1CC(=O)N2[C@@H](CO)[C@@H](c3ccc(C#Cc4cccnc4)cc3)[C@@H]2C1	1.96
Cc1ccccc1-c1ccc([C@H]2[C@@H](CO)N3C(=O)CN(C(=O)Nc4ccc(F)cc4)C[C@@H]23)cc1	-10.1*
O=C(NC1CCCC1)N1CC(=O)N2[C@@H](CO)[C@H](c3ccc(-c4ccc(F)cc4)cc3)[C@@H]2C1	-0.0295
CCS(=O)(=O)N1CC(=O)N2[C@H](CO)[C@@H](c3ccc(C#CCC4CCCC4)cc3)[C@H]2C1	1.57
C[C@@H]1CN([C@@H](C)CO)C(=O)c2c(c3ccccc3n2C)-c2ccccc2CO[C@H]1CN(C)C(=O)NC1CCCCC1	0.61
COc1ccc(C#Cc2ccc([C@H]3[C@@H](CO)N4C(=O)CN(C(=O)Nc5ccccc5F)C[C@H]34)cc2)cc1	5.88
Cc1cccc(-c2ccc([C@H]3[C@@H](CO)N4CCCCN(C(=O)c5ccncc5)C[C@H]34)cc2)c1	-18.3*
CCCNC[C@H]1[C@@H](c2ccc(-c3cccc(C#N)c3)cc2)[C@@H](CO)N1C(C)=O	2
C[C@H](CO)N1C[C@H](C)[C@H](CN(C)S(=O)(=O)c2cn(C)cn2)Oc2ncc(C3=CCCCC3)cc2C1=O	0.581
SMILES	IDE exosite FP
O=C(C1CCCCC1)N1CC(=O)N2[C@H](C1)[C@H](c1ccc(-c3cccnc3)cc1)[C@@H]2CO	-0.00311
N#C[C@@H]1[C@H](c2ccccc2-c2ccccc2)[C@@H](CO)N1c1ncc(-c2ccccc2)s1	2.69
COc1ccc2c3c(n(C)c2c1)[C@H](CO)N(Cc1cccc(F)c1)CC31CCN(C(=O)Cc2ccccc2)CC1	-3.69*
O=C(NC[C@@H]1N[C@@H](CO)[C@H]1c1ccc(C2=CCCCC2)cc1)c1ccc(F)cc1	4.07
Cc1ccccc1S(=O)(=O)N1[C@H](C#N)[C@H](c2ccc(-c3ccccc3)cc2)[C@@H]1CO	1.56
O=C1N[C@H](c2ccccc2)COCc2cn(nn2)CC[C@@H]1Cc1ccc(C(F)(F)F)cc1	0.96
Cc1ccccc1-c1ccc([C@@H]2[C@H](CO)N3CCCCN(C(=O)c4cccnc4)C[C@@H]23)cc1	-8.42*
OC[C@H]1[C@H](c2ccccc2)C2(CN(Cc3cccnc3)C2)N1Cc1ccncc1	0.582
N#C[C@H]1N[C@@H](CO)[C@@H]1c1ccccc1	2.27
O=C(C[C@H]1CC[C@H]2[C@@H](COC[C@@H](O)CN2Cc2cccc(Cl)c2)O1)NCc1cccc(F)c1	-0.196
COCC(=O)N1CCCCN2[C@H](C1)[C@@H](c1ccc(-c3ccc(OC)cc3)cc1)[C@@H]2CO	1.43
CC(=O)N1[C@@H](CO)[C@H](c2ccccc2)[C@@H]1CN(CC(C)C)C(=O)c1ccccn1	-0.767
CN1C(=O)c2cc(NC(=O)Nc3ccccc3Cl)ccc2OC[C@H]2O[C@@H](CC(=O)O)CC[C@@H]21	-0.651
OC[C@@H]1[C@@H](c2ccc(-c3ccc(F)cc3)cc2)[C@H]2CN(Cc3ccncc3)CCCCN12	5.3
N#C[C@H]1[C@@H](c2ccccc2C2=CCCC2)[C@H](CO)N1C(=O)NC1CCCCC1	-1.45
COc1ccccc1-c1ccc([C@H]2[C@@H](C#N)N(C(=O)C3CC3)[C@H]2CO)cc1	-5.35*
O=C(c1ccc2c(c1)OCO2)N1CCCCN2[C@@H](CO)[C@@H](c3ccc(-c4ccccc4)cc3)[C@@H]2C1	0.415
COc1ccccc1NC(=O)N1C[C@@H]2[C@H](c3ccccc31)[C@@H](CO)N2CC1CCOCC1	2.47
COCC(=O)N1CCCCN2[C@@H](CO)[C@H](c3ccc(-c4ccc(OC)cc4)cc3)[C@@H]2C1	0.91
C[C@@H]1CN([C@@H](C)CO)C(=O)c2cccc(NS(=O)(=O)c3cn(C)cn3)c2O[C@@H]1CN(C)Cc1ccc(Oc2ccccc2)cc1	-0.952
COc1cccc(-c2ccc(C3[C@@H]4CN(C(=O)Nc5ccc(F)cc5)C[C@H]3N4)cc2)c1 (stereo partly drawn)	-1.8
Cc1ccccc1-c1ccc([C@@H]2[C@H]3CN(C(=O)Nc4ccc(F)cc4)CCCCN3[C@H]2CO)cc1	-0.344
CCC(=O)N1CC(=O)N2[C@H](C1)[C@H](c1ccc(-c3ccccc3F)cc1)[C@@H]2CO	-3.53*
COCC(=O)N1CC(=O)N2[C@H](C1)[C@H](c1ccc(C#CC3CCCC3)cc1)[C@@H]2CO	0.502
O=C(CN1CCOCC1)N1CCCCN2[C@H](CO)[C@H](c3ccc(-c4ccccc4F)cc3)[C@H]2C1	-0.747
SMILES	IDE exosite FP
CO[C@H]1CN(C)C(=O)c2ccc(NC(=O)Nc3ccccc3Cl)cc2OC[C@@H](C)NC[C@H]1C	0.805
CC(C)(C)[S@@](=O)N1Cc2cc(C(=O)NCc3ccccc3F)nc(-c3cccc(-c4cncnc4)c3)c2[C@H]1CCO	-5.53*
CCC(=O)N1CC(=O)N2[C@H](C1)[C@@H](c1ccc(C#CCc3ccccc3)cc1)[C@@H]2CO	-2.54
Cn1cnc(S(=O)(=O)N2CCCCN3[C@H](C2)[C@@H](c2ccc(C#CC4CCCC4)cc2)[C@@H]3CO)c1	1.21
CCCNC(=O)Nc1ccc2c(c1)C(=O)N(C)C[C@H](OC)[C@H](C)CN(C)[C@H](C)CO2	-0.827
COc1ccccc1-c1ccc([C@@H]2[C@H](CO)N3CCCCN(C(=O)c4ccncc4)C[C@@H]23)cc1	-13.1*
O=C(C1CCOCC1)N1CC(=O)N2[C@@H](CO)[C@@H](c3ccc(-c4ccccc4F)cc3)[C@@H]2C1	-2.37
CCC(=O)N1CCCCN2[C@@H](CO)[C@@H](c3ccc(C#CCOC)cc3)[C@@H]2C1	2.54
